Laboratory results reported in PubChem BioAssay (NCATS).
Where “and” joins values, the source holds several entries; their conditions need not be identical. Equal entries are not always repeated. Results filed as inconclusive are left out. Where a call stands in place of a potency, no number is given. Unmarked numbers belong to inactive results. Calls of active or inactive are those of the source. Calls come from the whole dose curve; as a rule, active = well fitted cell-killing curve with a large enough effect; inconclusive = small, poorly fitted or top-dose-only effect, or effect the other way; inactive = no such curve, though single readings can be large or run the other way.

Tests used:
[1] = Viability qHTS for spleen associated tyrosine kinase inhibitor (SYKi) naive MV4-11 cells (AID 1963823); conditions: MV4-11 AML viability, CellTiter-Glo luminescence, 72 h; series mostly up to 45 µM; note: nearly all actives have a fitted effect of over 40% in size
How it was run: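 SYK inhibitor-naive MV4-11 cells, 500 per well, exposed to compounds for 72 hr at 37 C, 5% CO2. Viability read as CellTiter-Glo luminescence after 10 min at room temperature.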

[2] = Viability qHTS for spleen associated tyrosine kinase inhibitor (SYKi) drug resistant MV4-11 cells (AID 1963824); conditions: SYKi-resistant MV4-11 viability, CellTiter-Glo, 72 h; series mostly up to 45 µM; note: nearly all actives have a fitted effect of over 35% in size
How it was run: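 SYK-inhibitor-resistant MV4-11 AML cells were seeded at 500 per well onto compound and cultured 72 hours (37 °C, 5% CO2). CellTiter-Glo was then added, and after 10 min at room temperature, luminescence gave viability.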
Potency is the fitted concentration of half-maximal effect.

| SMILES | Potency [1] | Potency [2] | viability (% of control) [1] | viability, % of control [2] |
| --- | --- | --- | --- | --- |
| C=C1C(=O)OC2C(OC(=O)C=C(C)C)C(C)=C3C(=O)C=C(C)C3C(O)C12 (stereo unspecified) | 2.02 µM (active) | 1.61 µM (active) | – | – |
| COc1cc(/C=C/C(=O)OC2CC(OC(C)=O)C(OC(C)=O)C3C2CCC2C(=O)OC(c4ccoc4)CC23C)ccc1O[C@@H]1O[C@H](CO)[C@@H](O)[C@H](O)[C@H]1O (stereo partly specified) | inactive | inactive | – | – |
| N#Cc1ccc2ncnc(NCCc3ccccc3)c2c1 | 8.2 µM (active) | 4.11 µM (active) | – | – |
| CC/C=C\CC1C(=O)CCC1CC(=O)OC (stereo unspecified) | inactive | inactive | – | – |
| CC1=C2CC(=O)C(C)CC/C=C(\C)CC2(O)OC1=O (stereo unspecified) | inactive | inactive | – | – |
| CC(=O)O[C@@H]1[C@H](O[C@@H]2O[C@H](CO)[C@@H](O)[C@H](O)[C@H]2O)[C@@H](O[C@@H]2O[C@@H](C)[C@H](O)[C@@H](O[C@@H]3O[C@H](CO)[C@@H](O)[C@H](O)[C@H]3O)[C@H]2O)[C@H](OC(=O)[C@]23CCC(C)(C)C[C@H]2C2=CCC4[C@@]5(C)C[C@H](O)[C@H](O[C@@H]6O[C@H](C(=O)O)[C@@H](O)[C@H](O)[C@H]6O)[C@@](C)(C(=O)O)C5CC[C@@]4(C)[C@]2(C)CC3)O[C@@H]1C (stereo partly specified) | – | – | 81.2% [at 9.25 µM] | 91.2% [at 9.25 µM] |
| CS(=O)(=O)N(CC(=O)NCC1CC1)c1cc(C(F)(F)F)ccc1Cl | inactive | inactive | – | – |
| O=C(CC1CC(c2ccc(F)cc2F)=NO1)N1CCOCC1 (stereo unspecified) | inactive | inactive | – | – |
| Cc1ncc(NC(=O)c2ccc(CN3CCN(C)CC3)c(C(F)(F)F)c2)cc1Nc1nccc(-c2cccnc2)n1 | 920 nM (active) and 1.66 µM (active) | 2.06 µM (active) and 3.32 µM (active) | – | – |
| CC12CCC3c4ccc(O)cc4CCC3C1CC(OC1OC(C(=O)O)C(O)C(O)C1O)C2O (stereo unspecified) | inactive | inactive | – | – |
| COc1ccc(-c2ccc3c(N4CCOCC4)nc(N4CC(C)OC(C)C4)nc3n2)cc1CO (stereo unspecified) | 0.291 µM (active) | 1.03 µM (active) | – | – |
| COC(=O)C12CCC(C)C(C)C1C1=CCC3C4(C)CCC(OC(C)=O)C(C)(C)C4CCC3(C)C1(C)CC2 (stereo unspecified) | inactive | inactive | – | – |
| CCN(CCN(C)C)C(=O)CNCc1cc(C(N)=O)ccn1 | inactive | inactive | – | – |
| CC1CCC/C=C/C(=O)c2c(O)cc(O)cc2CC(=O)O1 (stereo unspecified) | 3.66 µM (active) | 2.06 µM (active) | – | – |
| CC(=O)O[C@H]1CC(C)(C)CC2[C@]13CO[C@@]21CCC2[C@@]4(C)CC[C@H](O[C@@H]5OC[C@H](O[C@@H]6O[C@H](CO)[C@@H](O)[C@H](O)[C@H]6O[C@@H]6OC[C@@H](O[C@@H]7O[C@H](CO)[C@@H](O)[C@H](O)[C@H]7O)[C@H](O)[C@H]6O)[C@H](O)[C@H]5O[C@@H]5O[C@H](CO)[C@@H](O)[C@H](O)[C@H]5O)[C@@](C)(CO)C4CC[C@@]2(C)[C@]1(C)C[C@H]3O (stereo partly specified) | 1.55 µM (active) | 1.23 µM (active) | – | – |
| CN(c1ccccc1CNc1nc(Nc2ccc3c(c2)CC(=O)N3)ncc1C(F)(F)F)S(C)(=O)=O | 0.291 µM (active) | 0.326 µM (active) | – | – |
| OC[C@@]1(O)CO[C@H](OC[C@H]2O[C@@H](OCCc3ccccc3)[C@H](O)[C@@H](O)[C@@H]2O)[C@@H]1O | inactive | inactive | – | – |
| CC1=CC(=O)CC(C)(C)C1/C=C/C(C)OC1OC(COC2OCC(O)C(O)C2O)C(O)C(O)C1O (stereo unspecified) | inactive | inactive | – | – |
| COc1c2c(c(C)c3c1C(=O)OC3)OC1(C)CC(O)C34OC(OC)(CCC3(C)C1C2)OC4(C)CO (stereo unspecified) | inactive | inactive | – | – |
| CN(Cc1ccc(C(=O)O)cc1)c1ccc(OCc2c(-c3c(Cl)cccc3Cl)noc2C2CC2)nc1C(F)(F)F | 20.6 µM (active) | 16.4 µM (active) | – | – |
| CCC(NC(=O)CC(NC(=O)C(CO)NC(=O)C(CC)NC(=O)c1ccc[nH]1)c1ccccc1)C(=O)O (stereo unspecified) | inactive | inactive | – | – |
| Cc1ccc(Cc2c(C)nc3nc(SCC(=O)NCCN4CCNCC4)nn3c2C)cc1 | inactive | inactive | – | – |
| COc1ccc(CN2C(=O)C(=O)c3cc(S(=O)(=O)N4CCC[C@H]4COc4cccnc4)ccc32)cc1 | inactive | inactive | – | – |
| OC[C@H]1O[C@@H](n2cnc3c(NCc4ccc(O)cc4)ncnc32)[C@H](O)[C@@H]1O | 1.03 µM (active) | 0.731 µM (active) | – | – |

| SMILES | Potency [1] | Potency [2] | viability (% of control) [1] | viability, % of control [2] |
| --- | --- | --- | --- | --- |
| CC(C)=CCC/C(C)=C/CC/C(C)=C/COC1OC(COC2OCC(OC3OCC(O)C(O)C3O)C(O)C2O)C(O)C(OC2OC(C)C(OC3OC(C)C(OC4OCC(OC5OC(C)C(O)C(O)C5O)C(O)C4O)C(O)C3O)C(O)C2O)C1O (stereo unspecified) | – | – | 70.7% [at 9.25 µM] | 96.7% [at 9.25 µM] |
| CC(C)=C1CC2C(CCC2(C)O)C(C)(O)CC1=O (stereo unspecified) | inactive | inactive | – | – |
| O=C(O)Cc1nn(Cc2nc3cc(C(F)(F)F)ccc3s2)c(=O)c2nccnc12 | inactive | inactive | – | – |
| CC(C)CC1NC(=O)C2CC3(O)c4ccccc4NC3N2C1=O (stereo unspecified) | inactive | inactive | – | – |
| O=C(OC[C@H]1O[C@H](O[C@]2(CO)O[C@H](CO)[C@@H](O)[C@@H]2O)[C@H](O)[C@@H](O)[C@@H]1O)c1ccccc1 | inactive | inactive | – | – |
| CC(C)=CCCC1(C)Oc2cc3c(c4c2C2C(O4)C(C)(O)CCC21)CN(C(CCC(=O)O)C(=O)O)C3=O (stereo unspecified) | inactive | inactive | – | – |
| CN[C@H](CC(C)C)C(=O)N[C@H]1C(=O)N[C@@H](CC(N)=O)C(=O)N[C@H]2C(=O)N[C@H]3C(=O)N[C@H](C(=O)N[C@H](C(=O)O)c4cc(O)cc(O)c4-c4cc3ccc4O)[C@H](O[C@H]3C[C@](C)(N)[C@@H](O)[C@H](C)O3)c3ccc(c(Cl)c3)Oc3cc2cc(c3O[C@@H]2O[C@H](CO)[C@@H](O)[C@H](O)[C@H]2O[C@H]2C[C@](C)(NCc3ccc(-c4ccc(Cl)cc4)cc3)[C@@H](O)[C@H](C)O2)Oc2ccc(cc2Cl)[C@H]1O | inactive | inactive | – | – |
| O=C(/C=C/c1ccc(O)c(O)c1)O[C@H]1[C@H](OC2CCCCC2O)O[C@H](CO)[C@@H](O)[C@@H]1O (stereo partly specified) | inactive | inactive | – | – |
| CC(=O)OCC(=O)O[C@@H]1[C@H]2[C@@H](OC(=O)c3ccccc3)[C@@H](C)C[C@]2(O)[C@H](OC(C)=O)C2(C)[C@H]3CC(C)(C)C(=O)[C@@H]3CC1(OC(C)=O)[C@@H]2OC(C)=O (stereo partly specified) | inactive | inactive | – | – |
| CC(C)=CC/C=C(\C)[C@H]1CC[C@]2(C)[C@@H]1[C@H](O)C[C@@H]1[C@@]3(C)CC[C@H](O)C(C)(C)[C@@H]3[C@@H](O[C@@H]3O[C@H](CO)[C@@H](O)[C@H](O)[C@H]3O)C[C@]12C | inactive | inactive | – | – |
| Cc1ccc(NS(=O)(=O)c2ccc3c(c2)CCC(=O)N3)cc1C | 11.6 µM (active) | 9.2 µM (active) | – | – |
| CC1OC(OC2C(O)C(OC3CCC4(C)C(CCC5(C)C4CC=C4C6CC(C)(COC7OC(CO)C(O)C(O)C7O)CC(O)C6(C)CCC45C)C3(C)C)OC(C(=O)O)C2O)C(O)C(O)C1OC1OCC(O)C(O)C1O (stereo unspecified) | – | – | 54% [at 9.25 µM] | 85% [at 9.25 µM] |
| CC(=O)OC(C)C(C)(O)C(=O)O[C@@H]1CC[C@]2(C)CC(=O)C(=C(C)C)C[C@H]2[C@]1(C)OC(C)=O (stereo partly specified) | 5.63 µM (active) | inactive | – | – |
| C[C@@H]1O[C@@H](OC[C@H]2O[C@@H](OC(CCCCc3ccc(O)cc3)CCc3ccc(O)cc3)[C@H](O)[C@@H](O)[C@@H]2O)[C@H](O)[C@H](O)[C@H]1O (stereo partly specified) | inactive | inactive | – | – |
| C[C@@H]1[C@H]2[C@H](O[C@@H]3O[C@H](CO)[C@@H](O)[C@H](O)[C@H]3O)OC=C(C(=O)O)[C@H]2C[C@@H]1OC(=O)/C=C/c1ccc(O)cc1 | inactive | inactive | – | – |
| C[C@@H]1O[C@@H](O[C@@H]2[C@@H](O)[C@H](O[C@H]3CC[C@@]4(C)C(CC[C@]5(C)C4CC=C4[C@@H]6CC(C)(C)CC[C@]6(C(=O)O[C@@H]6O[C@H](CO)[C@@H](O)[C@H](O)[C@H]6O)CC[C@]45C)C3(C)C)O[C@H](C(=O)O)[C@H]2O)[C@H](O)[C@H](O)[C@H]1O (stereo partly specified) | – | – | 80.6% [at 9.25 µM] | 81.8% [at 9.25 µM] |
| O=c1cc(-c2cccc(O)c2)oc2c(O)c(O)ccc12 | 14.6 µM (active) | 16.4 µM (active) | – | – |
| C=C1C(=O)OC2C1CCC1(C)C(O)CCC(=C)C21 (stereo unspecified) | 9.2 µM (active) | 4.61 µM (active) | – | – |
| CC(/C=C/C1(O)C(C)(C)CC(O)CC1(C)O)OC1OC(CO)C(O)C(O)C1O (stereo unspecified) | inactive | inactive | – | – |
| CNS(=O)(=O)Nc1nccc(Cc2c(C)c3ccc(Oc4ncccn4)cc3oc2=O)c1F | 0.417 µM (active) | 0.59 µM (active) | – | – |
| COC(=O)C[C@@H]1C(C(=O)O)=CO[C@@H](O[C@@H]2O[C@H](CO)[C@@H](O)[C@H](O)[C@H]2O)/C1=C\COC(=O)/C=C/c1ccc(O)c(OC)c1 | inactive | inactive | – | – |
| CCOc1c2c(c(OCC)c3ccccc13)C(=O)N(c1ccc(CC(=O)NS(=O)(=O)c3ccccc3)cc1)C2 | inactive | inactive | – | – |
| C/C=C(/C)C(=O)OC1CC(C)(C)CC2C3=CCC4C5(C)CCC(OC6OC(C)C(OC7OC(C(=O)O)C(O)C(OC8OC(CO)C(O)C(O)C8OC8OC(CO)C(O)C(O)C8O)C7O)C(O)C6O)C(C)(C)C5CCC4(C)C3(C)C(OC(=O)/C=C/C=C/C=C/CCC)C(OC(C)=O)C12CO (stereo unspecified) | – | – | 68.8% [at 9.25 µM] | 73.3% [at 9.25 µM] |
| CNC(=O)c1ccccc1Nc1nc(Nc2ccc3c(c2OC)CCCC(N2CCN(CCO)CC2)C3)ncc1Cl (stereo unspecified) | 0.366 µM (active) | 0.731 µM (active) | – | – |
